± gives the standard deviation of the averaged measurements. Whole data set: some 25,000 sequences, median “ln(normalized median fluorescence intensity)” near 8.9, cut for the highest 2% near 10. The sample holds the highest values, similar sequences and a random draw of the others, so the mix is not that of the screen.

The assay concerns PfAP2-LT AP2 domain (GST-tagged). The assay is described as follows: gcPBM binding intensity (ln(normalized median fluorescence intensity)); higher = stronger DNA binding. The gist of the method:
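After 1 h on an Agilent 4 × 180k array of primer-extended double-stranded 36-bp intergenic genomic probes and negative controls, bound GST-tagged P. falciparum DNA-binding domains were detected with Alexa488 anti-GST antibody and scanned at 488 nm. The domains had been expressed in E. coli, and binding took place in 1× PBS with 1% milk, 0.2 mg/ml BSA, 0.5% salmon testes DNA and 0.03% Triton X-100. Binding intensity is the highest Masliner-normalised natural-log median intensity across replicate spots of either probe orientation.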
For “AATTTTCTACAAATGTGTACTAAATAAAATATTACT [XGTACX_site7175]”, the “gcPBM binding intensity (ln)” value amounted to 8.63 ± 0.39.
Under “GTAGACTGAAACCACACACACATATATAAATATATT [CACACA_site6433]” stands 9.68 ± 0.38; under “CACAGACACCCATACACACACATACCCATATATATA [CACACA_site5023]”, 9.56 ± 0.34; under “AAGAAGCATAAATGTACACACATATTTATATATTAA [CACACA_site1332]”, 9.01 ± 0.43.
With “GGTATACTCAAGTATACACACATATATATATATATA [CACACA_site5746]”, the “gcPBM binding intensity (ln)” value is 9.64 ± 0.49.
For “AAAAAAAAGAATTATTGTACAAAAGAACAATAAATA [XGTACX_site1368]”, the “gcPBM binding intensity (ln)” value stood at 8.73 ± 0.57.
Take “TTAAATGGAAAAATATGTACATATATATATATATTT [XGTACX_site2286]”: the “gcPBM binding intensity (ln)” value was determined as 8.84 ± 0.35.
On to “TATTTATTTAAAGGCACACATATTTTTATACTTTCT [CACACA_site3163]”, for which the “gcPBM binding intensity (ln)” value came to 8.79 ± 0.49.
Then “TCATTTCAATACACAAGTACGTATATGGTTATATTG [XGTACX_site6021]”, with 8.82 ± 0.4; and “AAAATAAGAAAACAAATGCACACCATTTATATAGAT [CACACA_site1055]”, with 9.03 ± 0.39.
As for “AACGCACGAGGACACACACACATATTTATATTTATA [CACACA_site6608]”, the “gcPBM binding intensity (ln)” value is 9.82 ± 0.41.
Under “AAATCTTAATAAAGTTGTACATAATTATGTTTAATA [XGTACX_site3348]” stands 8.55 ± 0.49; under “GATAATTACGGACACACACACACACGCACAACTAAA [CACACA_site7254]”, 10.215 ± 0.0071.
Under “AATGAACTCACGAGCACACACACACCGATATATATA [CACACA_site4710]” stands 10.1 ± 0.35; under “TACAAAATGGGGAACACACACATATATATATATATA [CACACA_site3844]”, 10.2 ± 0.05; under “ATTCTACACCCACATACACACATATATATATATATA [CACACA_site3426]”, 10 ± 0.085.
Then “TTATTTACAACTTCAAATTATGTGTAATACTACTAT [CACACA_negctrl_site741]”, with 8.73 ± 0.52; and “ATATATATATATATATGTACATATTTCTCCATTTTT [XGTACX_site2869]”, with 9.61 ± 0.39.
In the case of “ACCCTATAGGTAACTACACACCGCATATTGTTTACT [CACACA_site7436]”, the “gcPBM binding intensity (ln)” value is 9.15 ± 0.34.
Under “AACAAACACGGACACACACACACACTAGAATGATTA [CACACA_site5364]” stands 10.2 ± 0.31.
As to “ATCAAAAGAAAACACACACACATACATATATATATA [CACACA_site3795]”, the “gcPBM binding intensity (ln)” value is 10.1 ± 0.3.
Turning to “TATATTTATAAGTGTACACATTATATAAATCCCTAT [CACACA_site6122]”, the “gcPBM binding intensity (ln)” value was found to be 8.65 ± 0.42.
On to “GAGCCCAAAAAATTAGGTACGTATAAAGAGGTATTT [XGTACX_site5348]”, for which the “gcPBM binding intensity (ln)” value amounted to 8.8 ± 0.54.
Under “TAAATAAATAAAAAAACACACATATATATATATATA [CACACA_site4029]” stands 9.6 ± 0.44; under “AAAGGTTTATCTGATACACACATAAGTGATCAGGTT [CACACA_site6233]”, 8.83 ± 0.33.
In the case of “ATATAAGTTTTTTCTCAAAAAGTATAACGAGCATGA [CACACA_negctrl_site1375]”, the “gcPBM binding intensity (ln)” value came to 8.6 ± 0.4.
As to “CACACAAAGGAATATACACACATATTTATATTTATA [CACACA_site7841]”, the “gcPBM binding intensity (ln)” value is 9.21 ± 0.44.
Regarding “AAAAAAATTAAACACACACACACATATATATATATA [CACACA_site4718]”, the “gcPBM binding intensity (ln)” value turned out to be 10.1 ± 0.27.
With “GAATTATATACTTATTGTACAAAAAAAAAAAAAAAA [XGTACX_site3193]”, the “gcPBM binding intensity (ln)” value is 8.36 ± 0.4.
“AATAATATCTGAAAATGTACATTTTATTATAAACAT [XGTACX_site8441]”: the “gcPBM binding intensity (ln)” value amounted to 8.86 ± 0.45.
In the case of “CTAATGATCATATATACACACACACTAATAAAAAAA [CACACA_site9329]”, the “gcPBM binding intensity (ln)” value amounted to 9.64 ± 0.14.
Take “GGACACCTTCAAAACACACATACAAATAAATAGAAA [CACACA_site3305]”: the “gcPBM binding intensity (ln)” value came to 8.97 ± 0.54.
Regarding “TATACATACAGACCCACACACAAAAAAAAAAAAAAA [CACACA_site6536]”, the “gcPBM binding intensity (ln)” value came to 9.35 ± 0.5.
Then “AAAAAAAAAAGACACACACACACAAATACATACACA [CACACA_site6472]”, with 10.2 ± 0.042; and “TATACGCATATATACACACACATATATATATATATA [CACACA_site3416]”, with 10.1 ± 0.11; and “ATGGTTTTTATTTTATGTACTTACTAAAATGAATAA [XGTACX_site4317]”, with 8.52 ± 0.37.
Under “AATTAAATTATAAGCACACACATATATATATATATA [CACACA_site3351]” stands 9.81 ± 0.057; under “AAAACATACATATATACACACATATATATATATATA [CACACA_site1852]”, 9.97 ± 0.53.
Then “ATAAAAAGGAGACACACACACACACGCATATTTATA [CACACA_site6551]”, with 10.3 ± 0.26; and “AATGTGCAAACAAACTGTACTTTTTTTTTTTTTTTT [XGTACX_site928]”, with 8.86 ± 0.26.
With “ACCCATATAATATATACACACATATATATATATATA [CACACA_site4731]”, the “gcPBM binding intensity (ln)” value is 9.855 ± 0.035.
Under “TATGAAAAAAAAAAAAAAAAAAAAAAAAAAAAAAAA [XGTACX_negctrl_site587]” stands 8.02 ± 0.15; under “ATTTTAGATGAAAAAGCACACAACATATATATATAT [CACACA_site2295]”, 9.44 ± 0.38.
For “AAAAATAAATTTAGTTGTACTTTATTATTTTAAATA [XGTACX_site3067]”, the “gcPBM binding intensity (ln)” value stood at 8.28 ± 0.37.

For the origin of these results see the supplement of paper PMC11417369.
